Activity calls are given as the source filed them.

The source of these data is PubChem BioAssay.

Experiment [1] deals with Plasmodium falciparum Sir2 (PF13_0152, Sir2A). The experiment in a line: pfSir2 binders on small-molecule microarrays, primary screen, biochemical, small-molecule microarray, 635 nm fluorescence (AID 1098).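 Note: score merges spot fluorescence intensity with its signal-to-noise ratio.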 Conditions: small-molecule microarray binding, fluorescence 635 nm; higher = more signal.
A short description of experiment [2]: small-molecule microarray binders of probe aDKK1, primary screen, biochemical, biotinylated probe, 635/667 nm fluorescence (AID 1099).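 Note: score merges 667nm spot fluorescence with signal to noise across triplicate slides.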 The settings on record: higher = more signal.
Experiment [3] is described as follows: small-molecule microarray binders of probe aCHRDL2, primary screen, biochemical, biotinylated probe, 635/667 nm fluorescence (AID 1100). Conditions: higher = more signal.
Experiment [4] can be described thus: splicing luciferase reporter signal modulators, primary screen, spliceosome inhibition project, cell-based, HEK293, splice +/- reporter (AID 1101).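 Note: HEK293 cells carrying a splicing-competent luciferase reporter gene; test concentration not given here.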 Conditions: luminescence, 24 h, higher = more signal, called active from +8 up or from −8 down. A general note: In a reporter assay the amount or activity of a reporter protein is the signal.
The target in experiment [5] is Fibroblast growth factor 10 (Homo sapiens) (UniProt O15520). The experiment in a line: FGF10 binders on small-molecule microarrays, primary screen, biochemical, small-molecule microarray, 635 nm fluorescence (AID 1102). Conditions: FGF10 binding, fluorescence 635 nm, higher = more signal.
Chain of Fibroblast growth factor 10 (Homo sapiens) (O15520 whole entry, looked up): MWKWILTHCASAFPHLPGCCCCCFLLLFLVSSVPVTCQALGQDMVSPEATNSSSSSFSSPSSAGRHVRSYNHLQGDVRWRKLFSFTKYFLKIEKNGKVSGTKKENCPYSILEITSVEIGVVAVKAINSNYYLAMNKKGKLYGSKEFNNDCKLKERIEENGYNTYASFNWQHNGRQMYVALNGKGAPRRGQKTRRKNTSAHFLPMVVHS
In experiment [6] the test system is glycogen synthase kinase-3 (GSK3A per assay name; protocol says GSK3B). The experiment in a line: GSK3 binders on small-molecule microarrays, primary screen, biochemical, small-molecule microarray, 635 nm fluorescence, GSK3A (AID 1103). Note: the record names both GSK3A and GSK3B. The settings on record: small-molecule microarray binding, fluorescence 635 nm; higher = more signal.
Experiment [7] deals with Epidermal growth factor receptor (Homo sapiens) (UniProt P00533). The experiment can be described thus: EGFR binders on small-molecule microarrays, primary screen, biochemical, small-molecule microarray, 635 nm fluorescence (AID 1104).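 Note: score merges 667 nm emission intensity with spot signal to noise over triplicate slides.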 The settings on record: EGFR binding, higher = more signal.
Chain of Epidermal growth factor receptor (Homo sapiens) (P00533 whole entry, looked up): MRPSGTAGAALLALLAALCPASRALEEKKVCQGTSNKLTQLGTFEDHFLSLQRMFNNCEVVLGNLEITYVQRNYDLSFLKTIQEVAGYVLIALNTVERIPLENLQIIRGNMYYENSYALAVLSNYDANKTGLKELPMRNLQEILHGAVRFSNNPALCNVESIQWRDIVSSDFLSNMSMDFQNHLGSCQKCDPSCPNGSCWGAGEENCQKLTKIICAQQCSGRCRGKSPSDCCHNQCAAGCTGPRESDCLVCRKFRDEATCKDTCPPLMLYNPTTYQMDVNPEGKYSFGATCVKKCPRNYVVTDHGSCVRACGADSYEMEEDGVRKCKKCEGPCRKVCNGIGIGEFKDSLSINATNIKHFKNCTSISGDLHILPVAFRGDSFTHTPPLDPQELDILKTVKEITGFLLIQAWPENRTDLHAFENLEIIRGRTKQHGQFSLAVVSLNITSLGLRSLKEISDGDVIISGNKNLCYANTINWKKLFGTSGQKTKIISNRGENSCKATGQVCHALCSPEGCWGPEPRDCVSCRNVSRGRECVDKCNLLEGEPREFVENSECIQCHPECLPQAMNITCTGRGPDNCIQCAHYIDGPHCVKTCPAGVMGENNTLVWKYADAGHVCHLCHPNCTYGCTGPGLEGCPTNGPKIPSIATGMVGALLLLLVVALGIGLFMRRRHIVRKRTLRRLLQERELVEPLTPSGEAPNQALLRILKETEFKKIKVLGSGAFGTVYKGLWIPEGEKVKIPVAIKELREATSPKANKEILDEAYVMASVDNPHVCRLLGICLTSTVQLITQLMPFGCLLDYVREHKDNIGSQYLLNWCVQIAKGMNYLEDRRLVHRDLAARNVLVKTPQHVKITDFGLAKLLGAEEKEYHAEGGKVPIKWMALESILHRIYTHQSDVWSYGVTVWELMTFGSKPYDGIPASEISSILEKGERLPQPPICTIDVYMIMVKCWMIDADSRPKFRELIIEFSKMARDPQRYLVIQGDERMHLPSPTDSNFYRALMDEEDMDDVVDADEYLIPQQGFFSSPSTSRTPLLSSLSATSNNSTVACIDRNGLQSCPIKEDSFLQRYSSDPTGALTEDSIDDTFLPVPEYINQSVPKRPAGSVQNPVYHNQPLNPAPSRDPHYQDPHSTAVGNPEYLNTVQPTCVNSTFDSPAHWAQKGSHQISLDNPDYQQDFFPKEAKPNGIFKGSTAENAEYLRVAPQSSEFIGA
Experiment [8] concerns the target Follistatin-related protein 3 (Homo sapiens) (UniProt O95633). The experiment in a line: FSTL3 binders on small-molecule microarrays, primary screen, biochemical, small-molecule microarray, 635 nm fluorescence (AID 1105).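 Note: score merges emission near 667 nm and signal to noise per printed spot across three slides.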 Conditions: FSTL3 binding, higher = more signal.
Experiment [9] addresses Dickkopf-related protein 1 (Homo sapiens) (UniProt O94907). The experiment in a line: DKK1 binders on small-molecule microarrays, primary screen, biochemical, small-molecule microarray, 635 nm fluorescence scan (AID 1106).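 Note: score merges emission near 667 nm with signal to noise over three replicate slides.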 Conditions: DKK1 binding, higher = more signal.
In experiment [10] the test system is Inhibin beta A chain (activin A). The experiment in a line: INHBA (activin A) binders on microarrays, primary screen, biochemical, small-molecule microarray, 635 nm fluorescence scan (AID 1107).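 Note: mouse activin A protein probed at 4.33 µg/mL on printed slides; score merges bound-protein fluorescence near 667 nm with spot signal-to-noise.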 Conditions: small-molecule microarray binding, higher = more signal.
The test system of experiment [11] is Human papillomavirus type 1a protein E7 (residues 44-93). The experiment can be described thus: HPV1a E7 fragment binders on microarrays, primary screen, biochemical, small-molecule microarray, residues 44-93, 635 nm fluorescence (AID 1108).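 Note: E7 fragment applied at 1 µg/mL in TBST for 1 h at 4 C; score combines spot fluorescence with its signal to noise ratio.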 Conditions: small-molecule microarray binding, fluorescence 635 nm; higher = more signal.
A short description of experiment [12]: modulators of HCV replicon luciferase signal, primary screen, HCV replication inhibitor project, Huh7 cells, luciferase reporter (AID 1109).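 Note: huh7 hepatoma cells harbouring a luciferase neomycin HCV replicon reporter; luciferase luminescence as measure of HCV replicon replication; test concentration not given here.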 The settings on record: 48 h, higher = more signal. (In general: A replicon is a self-replicating genome or part of one, used to study replication in cells.)
Experiment [13] addresses Left-right determination factor 2 (Homo sapiens) (UniProt O00292). The experiment can be described thus: LEFTY2 binders on small-molecule microarrays, primary screen, biochemical, small-molecule microarray, 635 nm fluorescence scan (AID 1110). Conditions: LEFTY2 binding, higher = more signal.
In experiment [14] the target is Calmodulin-1 (Homo sapiens) (UniProt P0DP23). The experiment in a line: CALM1 binders on microarrays, EGTA buffer, profiling panel, biochemical, small-molecule microarray, Cy5-labelled CALM1 (AID 1111).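 Note: labelled calmodulin applied in Tris saline Tween buffer holding calcium plus EGTA and DTT.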 The settings on record: Cy5-CALM1 binding fluorescence, higher = more signal.
The target is the same in experiment [15]. The experiment in a line: calcium-bound CALM1 binders on microarrays, profiling panel, artefact control for SMM control-protein annotation, biochemical, small-molecule microarray, Cy5-labelled CALM1, plus calcium (AID 1112).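 Note: score merges spot fluorescence with signal to noise from triplicate slides.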 Conditions: Cy5-CALM1 binding fluorescence, higher = more signal.
Experiment [16] in a line: small-molecule microarray binders of probe aWnt5a, primary screen, biochemical, biotinylated probe, 635/667 nm fluorescence (AID 1113).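 Note: score merges 667 nm fluorescence intensity with signal-to-noise per printed feature.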 Conditions: higher = more signal.
The nature of experiment [17]: small-molecule microarray binders of probe aShh, primary screen, biochemical, biotinylated probe, 635/667 nm fluorescence (AID 1114).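 Note: probe is biotin-labelled aShh protein from a stem cell growth factor screen; measures binding of labelled protein to compounds printed on the slide; score merges feature fluorescence at 667 nm with signal-to-noise.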 Conditions: higher = more signal.
Experiment [18] is described as follows: small-molecule microarray binders of probe aNog, primary screen, biochemical, biotinylated probe, 635/667 nm fluorescence (AID 1115).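 Note: probe is biotinylated aNog protein used at 0.15 µg/mL for 1 h at 4 C; z-score combines 667 nm fluorescence of each spot with its signal to noise.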 The settings on record: higher = more signal.
Experiment [19] has as its target Torsin-1A-interacting protein 1 (Homo sapiens) (UniProt Q5JTV8). The experiment in a line: LAP1 binders from COS7 cell lysate, primary screen, small-molecule microarray, 635/667 nm fluorescence (AID 1116). The settings on record: COS7-hLAP1 lysate binding, 635 nm fluorescence, higher = more signal.
The target of experiment [20] is Alpha-bungarotoxin (Bungarus multicinctus) (UniProt P60615). The experiment in a line: alpha-bungarotoxin binders on microarray, profiling panel, artefact control for SMM control protein annotation, biochemical, small-molecule microarray, Alexa647 label, 635/667 nm fluorescence (AID 1117). The settings on record: alpha-BTX-A647 binding fluorescence, higher = more signal.
Chain of Alpha-bungarotoxin (Bungarus multicinctus) (P60615 whole entry, looked up): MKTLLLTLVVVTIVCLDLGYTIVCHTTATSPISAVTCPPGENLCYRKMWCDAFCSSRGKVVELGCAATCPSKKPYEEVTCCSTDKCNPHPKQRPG

Chain of Torsin-1A-interacting protein 1 (Homo sapiens) (Q5JTV8 whole entry, looked up): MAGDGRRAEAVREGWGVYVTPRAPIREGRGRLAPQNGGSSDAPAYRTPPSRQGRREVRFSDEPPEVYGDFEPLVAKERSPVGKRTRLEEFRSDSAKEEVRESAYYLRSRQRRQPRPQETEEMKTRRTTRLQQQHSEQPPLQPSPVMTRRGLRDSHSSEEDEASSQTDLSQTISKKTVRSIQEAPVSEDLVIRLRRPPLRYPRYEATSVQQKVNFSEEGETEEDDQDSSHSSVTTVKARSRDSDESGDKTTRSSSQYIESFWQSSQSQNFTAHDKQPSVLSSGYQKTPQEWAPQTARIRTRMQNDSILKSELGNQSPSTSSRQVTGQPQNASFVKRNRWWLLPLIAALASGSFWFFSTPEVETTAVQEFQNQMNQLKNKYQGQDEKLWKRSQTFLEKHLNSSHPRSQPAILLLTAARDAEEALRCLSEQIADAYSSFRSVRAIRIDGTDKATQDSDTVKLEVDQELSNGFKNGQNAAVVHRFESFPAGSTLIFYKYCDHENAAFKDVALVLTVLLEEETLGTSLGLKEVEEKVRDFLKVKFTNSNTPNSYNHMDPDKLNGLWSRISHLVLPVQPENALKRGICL
Chain of Follistatin-related protein 3 (Homo sapiens) (O95633 whole entry, looked up): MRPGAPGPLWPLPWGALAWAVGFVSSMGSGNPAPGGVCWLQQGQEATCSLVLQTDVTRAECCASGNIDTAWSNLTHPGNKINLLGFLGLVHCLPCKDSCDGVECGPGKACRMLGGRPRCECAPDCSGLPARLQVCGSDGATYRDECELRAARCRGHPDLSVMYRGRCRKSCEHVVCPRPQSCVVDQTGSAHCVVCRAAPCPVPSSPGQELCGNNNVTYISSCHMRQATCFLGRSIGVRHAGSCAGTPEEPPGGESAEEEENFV
Chain of Left-right determination factor 2 (Homo sapiens) (O00292 whole entry, looked up): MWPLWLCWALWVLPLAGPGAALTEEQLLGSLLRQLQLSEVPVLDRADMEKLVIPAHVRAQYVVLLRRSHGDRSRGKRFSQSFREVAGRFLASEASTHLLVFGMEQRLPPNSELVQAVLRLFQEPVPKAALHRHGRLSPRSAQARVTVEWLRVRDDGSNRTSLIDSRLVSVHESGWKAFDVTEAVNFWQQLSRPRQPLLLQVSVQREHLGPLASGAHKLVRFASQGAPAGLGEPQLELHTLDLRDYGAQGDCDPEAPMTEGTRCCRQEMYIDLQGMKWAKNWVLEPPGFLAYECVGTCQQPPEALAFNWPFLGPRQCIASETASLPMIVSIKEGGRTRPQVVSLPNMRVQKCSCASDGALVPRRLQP
Chain of Dickkopf-related protein 1 (Homo sapiens) (O94907 whole entry, looked up): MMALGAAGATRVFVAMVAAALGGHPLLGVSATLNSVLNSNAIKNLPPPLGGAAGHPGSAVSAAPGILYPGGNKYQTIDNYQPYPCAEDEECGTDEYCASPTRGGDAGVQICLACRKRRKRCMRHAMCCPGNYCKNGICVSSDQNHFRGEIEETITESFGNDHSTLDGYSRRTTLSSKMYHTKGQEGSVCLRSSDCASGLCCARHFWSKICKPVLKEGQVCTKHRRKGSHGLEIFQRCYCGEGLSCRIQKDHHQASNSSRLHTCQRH

As to `CC(C)NC(=O)[C@@H]1c2ccccc2C(=O)N(C(C)C)[C@H]1c1ccc(CO)cc1`, the composite z-score in experiment [1] was -0.509; in experiment [2] it was -0.29; in experiment [3], 0.91; in experiment [5], -0.633; in [6], 0.134; in experiment [7] it was -1. Besides, the composite z-score in experiment [8] was -0.994; in experiment [9] it was -1.72; in experiment [10], -0.751; in experiment [11], 1.42; in [13], -0.597; in [14], -0.639. Besides, the composite z-score was -0.128 in experiment [15]; -0.228 in experiment [16]; -0.291 in experiment [17]; -0.196 in [18]; 1.69 in experiment [19]; -0.558 in [20]. For the same compound, the z-score was -0.0664 (inactive) in [4] and -0.152 in experiment [12].

Regarding `COCCOC(=O)N1C(=O)[C@@]2(c3cc(C#CC4(O)CCCCCC4)ccc31)[C@H](C(=O)Nc1nc3ccccc3s1)[C@H]1C(=O)O[C@H](c3ccccc3)[C@H](c3ccccc3)N1[C@@H]2c1ccccc1OCCO`, the composite z-score in [1] came out at 1.07; in experiment [2], 0.199; in experiment [3], 0.365; in experiment [5], 1.3; in experiment [6], 1.29; in experiment [7], 0.38. Further, the composite z-score in experiment [8] is 1.05; in experiment [9], 0.287; in experiment [10], -0.0079; in experiment [11], -0.441; in [13], 0.555; in experiment [14] it was 1.71. Besides, the composite z-score in [15] was 0.926; in experiment [16], -0.0165; in experiment [17], 0.321; in [18], 0.546; in [19], 0.547; in [20], 2.37. The z-score in experiment [4] was -0.616 (inactive); in experiment [12], -1.66.

`COC(=O)c1c(CC[C@@H](CO)NC(=O)N[C@H](Cc2ccccc2)Cn2cc(-c3ccccn3)nn2)oc(C(C)=O)c1C(=O)OC`: the composite z-score in experiment [1] was 1.48; in experiment [2], -0.123; in experiment [3], -0.379; in experiment [5], 0.384; in experiment [6], 0.17; in experiment [7], -0.371. In addition, the composite z-score in experiment [8] was -0.15; in [9], -0.328; in experiment [10] it was -0.285; in experiment [11], 0.538; in experiment [13], -0.0385; in experiment [14] it was 0.475. In addition, the composite z-score is -0.556 in experiment [15]; -0.124 in experiment [16]; -0.304 in experiment [17]; -0.158 in experiment [18]; 1.79 in [19]; 1.08 in [20]. In addition, the z-score is 1.01 (inactive) in experiment [4] and -0.563 in experiment [12].

As to `CC(C)C(=C=CC[C@H](O)c1ccc(CO)o1)CCO`, the composite z-score in experiment [1] is 0.458; in experiment [2] it was -0.288; in [3], -0.471; in experiment [5], 0.494; in [6], 0.621; in [7], -0.115. For the same compound, the composite z-score in experiment [8] is 0.402; in [9], 0.0097; in [10], 0.411; in experiment [11], 1.21; in [13], -0.0171; in [14], -0.26. Also, the composite z-score in [15] is -0.649; in experiment [16] it was -0.15; in experiment [17], -0.0793; in experiment [18], -0.0827; in experiment [19] it was 0.843; in experiment [20], 0.963. Further, the z-score in experiment [4] was 0.241 (inactive); in [12], -1.12.

In the case of `Cc1ccc(S[C@]2(C(=O)NCC(C)C)CC(=O)N(Cc3cc(C(F)(F)F)cc(C(F)(F)F)c3)[C@@H]2c2ccc(CO)cc2)cc1`, the composite z-score in experiment [1] was 0.889; in experiment [2] it was 0.209; in experiment [3], 0.736; in [5] it was -0.417; in [6], -0.725; in [7] it was -1.25. Also, the composite z-score was -0.634 in [8]; -0.326 in [9]; 0.96 in experiment [10]; -0.716 in [11]; -0.419 in experiment [13]; -0.909 in [14]. Further, the composite z-score in experiment [15] is -0.468; in experiment [16], 0.168; in experiment [17] it was -0.153; in experiment [18], -0.468; in experiment [19], 0.489; in [20], -0.0201. Further, the z-score is 0.585 (inactive) in experiment [4] and -0.297 in experiment [12].

For `CC(C)[Si](C#CCCCC#N)(O[C@H](c1ccccc1)c1cn(Cc2cccc(Cl)c2)nn1)C(C)C`, the composite z-score in experiment [1] was 0.397; in experiment [2], -0.0654; in experiment [3], -0.594; in experiment [5], 0.483; in experiment [6] it was 1.18; in experiment [7], 0.376. Moreover, the composite z-score in experiment [8] was 1.11; in experiment [9], 0.968; in experiment [10] it was -0.018; in experiment [11] it was 1.31; in experiment [13] it was 0.634; in experiment [14], -0.412. In addition, the composite z-score is -0.745 in experiment [15]; -0.0977 in experiment [16]; -0.0553 in experiment [17]; -0.467 in [18]; 0.423 in experiment [19]; -0.0534 in experiment [20]. The z-score is -1.64 (inactive) in experiment [4] and -1.7 in [12].
